Compounds without any hit were thinned out: in the full panel of roughly 79,000, 15% have a hit. Activity calls are given as the source filed them. No stated cut-off is given here; in the data, active means growth inhibition above about 70%; inactive means the rest.
How the values were obtained:
[1] = NCI Yeast Anticancer Drug Screen. Data for the rad50 strain (AID 155);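 further: 0% = growth of vehicle-only cultures of the same strain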; settings: S. cerevisiae rad50 strain growth inhibition; at 50.0 µM; hits give high values
Method in brief: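 Inhibition values express reduced yeast growth in compound-treated cultures relative to vehicle-treated controls.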

[2] = NCI Yeast Anticancer Drug Screen. Data for the mec2-1 strain (AID 157); settings: S. cerevisiae mec2-1 strain, at 50.0 µM, hits give high values
Method in brief: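 Readout is yeast growth inhibition, normalised to vehicle-treated controls, in the mec2-1 strain exposed to compound.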

[3] = NCI Yeast Anticancer Drug Screen. Data for the sgs1 mgt1 strain (AID 161);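 further: 0% = growth of cultures given vehicle only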; settings: S. cerevisiae sgs1 mgt1 strain, at 50.0 µM, hits give high values
Method in brief: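 Percent growth inhibition was derived by comparing compound-exposed mutant yeast with vehicle-exposed cultures. The strain carries alterations in DNA damage repair.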

[4] = NCI Yeast Anticancer Drug Screen. Data for the cln2 rad14 strain (AID 165);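 further: 0% = growth equal to vehicle treated cultures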; settings: S. cerevisiae cln2 rad14 strain, at 50.0 µM, hits give high values
Method in brief: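 Relative to vehicle controls, growth inhibition of compound-treated cln2 rad14 yeast was recorded.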

[5] = NCI Yeast Anticancer Drug Screen. Data for the bub3 strain (AID 167); settings: S. cerevisiae bub3 mutant strain, at 50.0 µM, hits give high values
Method in brief: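 Steps: expose the mutant yeast strain to compound; grow alongside vehicle-treated cultures; measure growth; express inhibition against the vehicle cultures.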

[6] = NCI Yeast Anticancer Drug Screen. Data for the mlh1 rad18 strain (AID 175); settings: S. cerevisiae mlh1 rad18 strain growth inhibition; at 50.0 µM; hits give high values
Method in brief: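 Test agents were incubated with a yeast strain of defined genotype (DNA damage repair defect). Inhibition of growth was derived by comparison with vehicle-exposed cultures.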

Measured: growth inhibition

Cn1c(=O)c2c(n(C)c1=O)n(C)c(=O)n2C
inactive: [1] 18.3% | [2] 8.25% | [3] -18.9% | [4] 12.7% | [5] 1.85% | [6] 15.9%

COc1ccc(/C=C2\CCC/C(=C\c3ccc(O)c(CN4CCCCC4)c3)C2=O)cc1
active: [1] 89.2% | [2] 85.5% | [3] 91.2% | [4] 83% | [5] 89.1% | [6] 91.2%

CCOC(=O)C(F)C(C)=O (stereo not drawn)
inactive: [3] 56.2%
active: [1] 92% | [2] 94.5% | [4] 97.4% | [5] 99.5% | [6] 91.8%

CN1C(=O)N/C(=C\c2ccc(S(=O)(=O)N/N=C/c3ccccc3)cc2)C1=O
inactive: [1] 16.4% | [2] 44.9% | [3] 20.1% | [4] -2.55% | [5] 2.75% | [6] 39.9%

Cc1cc2[nH]c3c(C#N)c4c(c(=O)n3c2cc1C)CCCC4
inactive: [1] 10.1% | [2] 18.5% | [3] -7% | [4] 2.75% | [5] -5.85% | [6] -22.1%

CCCCOC(=O)COc1ccc2c(C)c(CCN(CC)CC)c(=O)oc2c1
inactive: [1] -13.1% | [2] -34.1% | [3] 1.25% | [4] -7.55% | [5] -21.8% | [6] -2.5%

COc1cccc(/C=C/S(=O)(=O)Cc2ccccc2)c1OC
inactive: [1] 9.7% | [2] 4.85% | [3] 4.85% | [4] 23.4% | [5] 7.4% | [6] 26.1%

C=CC1(C)C(C)=C(C)C(C)=C1C
inactive: [1] 11.1% | [2] -4.2% | [3] -13.7% | [4] 18% | [5] -2% | [6] 9.4%

O=[N+]([O-])c1ccc(OS(=O)(=O)c2ccccc2)cc1
inactive: [1] -3.25% | [2] 7.9% | [3] -5.35% | [4] -3.95% | [5] 4.05% | [6] 9.65%

Cc1ccc(SCC(CF)OCn2cc(F)c(=O)[nH]c2=O)cc1 (stereo not drawn)
inactive: [1] -7.85% | [2] -13% | [3] -12.2% | [4] -22.2% | [5] 1.95% | [6] -8.05%

CCCCN(CCCC)C(=N)c1cccc(OC)c1
inactive: [1] -7.9% | [2] -13.4% | [3] -7.35% | [4] -15.3% | [5] 2.75% | [6] -17.9%

CCOc1ccc2nc(C)ccc2c1
inactive: [1] 3.25% | [2] -14.7% | [3] 21.9% | [4] 9.85% | [5] 4.95% | [6] 17.7%

Cc1nc(N)[nH]c(=O)c1-n1nnc2ccccc2c1=O
inactive: [1] 0.15% | [2] 17.1% | [3] 14.1% | [4] -2.1% | [5] 0.9% | [6] -4.1%

CC1(C)CC23C(=O)N(c4ccccc4)C(=Nc4ccccc4)NC2=CC(C#N)=C(C#N)C3O1 (stereo not drawn)
inactive: [1] 2.6% | [2] -3.9% | [3] 5.3% | [4] 23.9% | [5] 0.85% | [6] -15.8%

CC(C)c1ccc(C=O)cc1
inactive: [1] 18.3% | [2] 31% | [3] -21.5% | [4] -12.2% | [5] -9.15% | [6] 11.4%

CN1CC2=C(NC(=S)NC2c2ccccc2Cl)/C(=C/c2ccccc2Cl)C1 (stereo not drawn)
inactive: [1] 14.7% | [2] 13.2% | [3] 37.6% | [4] 10.6% | [5] 61.8% | [6] -5.15%

N#CCCC(=O)c1ccccc1
inactive: [1] -1.5% | [2] -19.1% | [3] -1.15% | [4] -2.65% | [5] 5.15% | [6] 16.9%

O=C(O)CCc1ccc(O)c(O)c1
inactive: [1] 19.6% | [2] 2.5% | [3] 11.8% | [4] 13.3% | [5] 2.8% | [6] -21.8%

CC(C)(CN)C(=O)O
inactive: [1] -3.2% | [2] -6.95% | [3] -11.6% | [4] -17.1% | [5] -0.3% | [6] 9.75%

CCC(C#N)NC1CCN(Cc2ccccc2)CC1 (stereo not drawn)
inactive: [1] 1.3% | [2] -23.1% | [3] -2.05% | [4] 6.1% | [5] -7.75% | [6] 5.85%

CCOC(=O)C1(N)CC1
inactive: [1] 4.65% | [2] 7.1% | [3] 2.8% | [4] -10% | [5] -11.4% | [6] 17.2%

COc1ccc2[nH]c3c4c(cc(-c5ccccc5)c3c2c1)C(=O)N(c1ccccc1)C4=O
inactive: [1] -11.1% | [2] -6% | [3] -16.6% | [4] 11.2% | [5] -4.3% | [6] -6.8%

CC(N)C(=O)NC(C(=O)O)C(C)C (stereo not drawn)
inactive: [1] -2.4% | [2] -2.55% | [3] -16.1% | [4] -14.7% | [5] 0.3% | [6] -23.4%

CCOC(=O)c1cc(/C=C/C(C)=C/C(=O)OC)oc1C
inactive: [1] 6.85% | [2] 1.4% | [3] -0.45% | [4] -13.3% | [5] 5.4% | [6] 1.25%

CN1N=C(N)c2cn(C3OC(COP(=O)(O)O)C(O)C3O)c3ncnc1c23 (stereo not drawn)
inactive: [1] -16.2% | [2] 1.2% | [3] 4.7% | [4] -22.8% | [5] 11.3% | [6] -9.05%

c1ccc2c(c1)nc1n2C2CCC(C2)N1 (stereo not drawn)
inactive: [1] 4% | [2] 10% | [3] 18.8% | [4] 21.9% | [5] 6.15% | [6] 15.7%

CC(NC(=O)C(CSCc1ccccc1)NC(=O)OCc1ccccc1)C(=O)OCc1ccccc1 (stereo not drawn)
inactive: [1] -38% | [2] -9.7% | [3] -11.2% | [4] 24.4% | [5] -3.05% | [6] 10.8%

O=Cc1ccccc1Cl
inactive: [1] 28% | [2] 12.9% | [3] 16.8% | [4] -15.2% | [5] 10.9% | [6] 13.8%

NC(=O)c1ccccc1NC(=O)Nc1ccc(Cl)cc1
inactive: [1] -3.6% | [2] 20.8% | [3] 13.8% | [4] -15.3% | [5] 21.5% | [6] 27%

Cc1ccccc1-[n+]1noc(N)n1
inactive: [1] 4.75% | [2] 0.45% | [3] -14.6% | [4] 3.85% | [5] -0.7% | [6] 12.6%

COc1ccc(NC(=O)CC#N)cc1
inactive: [1] 7.9% | [2] 1.6% | [3] 15.8% | [4] 6.1% | [5] -3.25% | [6] 3.75%

Cc1ccccc1NCc1ccccc1
inactive: [1] 25.8% | [2] -3.2% | [3] 15.3% | [4] -29.8% | [5] 0.35% | [6] 23.1%

O=C(Nc1ccc(C2=NCCN2)cc1)c1cncc(C(=O)Nc2ccc(C3=NCCN3)cc2)c1
inactive: [1] 5.2% | [2] 22.6% | [3] 16.4% | [4] 50% | [5] 8.95% | [6] 45.6%

COC(=O)C1=COC(OC2OC(CO)C(O)C(O)C2O)C2C(C)CC(=O)C12 (stereo not drawn)
inactive: [1] -39.2% | [2] -39% | [3] -22.4% | [4] 20.6% | [5] -29.9% | [6] -20.4%

O=C(O)c1cccc(C(=O)O)c1C(=O)O.[NH-]C1CCCCC1[NH-].[Pt+2]
inactive: [1] -17.8% | [2] 0.1% | [3] -15.5% | [4] 22.1% | [5] 7.8% | [6] -34.3%

O=C(OCCCl)OCCCl
inactive: [1] 41.5% | [2] 18.9% | [3] 22.4% | [4] -21.9% | [5] -5.3% | [6] 25%

Cc1cncc(NS(=O)(=O)c2ccc(N)cc2)n1
inactive: [1] 0.7% | [2] 8.7% | [3] -5.45% | [4] -13.9% | [5] 10% | [6] 6.9%

CCOP(=O)(OCC)C(C(=O)OC)C(=O)C(=O)Nc1cccc([N+](=O)[O-])c1 (stereo not drawn)
inactive: [1] 7.8% | [2] -5.85% | [3] 23.2% | [4] -58.6% | [5] 0.35% | [6] 1.45%

O=C(O)c1ccc([C@@H]2C(=O)N(O)[C@@H]3C=CC[C@@H]32)cc1
inactive: [1] -8.4% | [2] -12.8% | [3] -7.45% | [4] 19.7% | [5] -14.7% | [6] 8.25%

Cc1c2oc3c(C)ccc(C(=O)NCc4cccnc4)c3nc-2c(C(=O)NCc2cccnc2)c(N)c1=O
inactive: [1] 42.6% | [2] -0.85% | [3] -6.85% | [4] 7.55% | [5] 2.6% | [6] 13.1%

COc1ccc(/C(=C/n2ccnc2)C(=O)c2ccc(OC)c(OC)c2)cc1
inactive: [1] -41.6% | [2] -18.7% | [3] -44.8% | [4] 5.8% | [5] -25.4% | [6] -44.5%

O=C(O)COc1cccc(O)c1
inactive: [1] -26.4% | [2] -24.2% | [3] -39.6% | [4] -13.1% | [5] -27.9% | [6] -20.1%

CCOC(=O)[C@H](Cc1ccccc1)NC(=O)c1nc[nH]c1[N+](=O)[O-]
inactive: [1] -10.1% | [2] -9.25% | [3] -31.1% | [4] 5.6% | [5] 1.2% | [6] -34%

— PubChem BioAssay (NCI)
